From the supplement of paper PMC12819154, “High-throughput peptide-centric local stability assay extends protein–ligand identification to membrane proteins, tissues and bacteria” (Nature Structural & Molecular Biology, 2025)

The targets below were run with CN[C@@H]1C[C@H]2O[C@@](C)([C@@H]1OC)n1c3ccccc3c3c4c(c5c6ccccc6n2c5c31)C(=O)NC4 [staurosporine] (assay: log2 fold change of tryptic peptide abundance, ligand vs vehicle (limited proteolysis) (log2 ratio); higher = more trypsin-susceptible (destabilized)). Conditions: ligand concentration: 20 uM; sample: K562 cleared lysate; digestion: 4 min, 22 C (HT-PELSA RT4min, Orbitrap Astral).

UniProt O43353, sequence (O43353 whole entry): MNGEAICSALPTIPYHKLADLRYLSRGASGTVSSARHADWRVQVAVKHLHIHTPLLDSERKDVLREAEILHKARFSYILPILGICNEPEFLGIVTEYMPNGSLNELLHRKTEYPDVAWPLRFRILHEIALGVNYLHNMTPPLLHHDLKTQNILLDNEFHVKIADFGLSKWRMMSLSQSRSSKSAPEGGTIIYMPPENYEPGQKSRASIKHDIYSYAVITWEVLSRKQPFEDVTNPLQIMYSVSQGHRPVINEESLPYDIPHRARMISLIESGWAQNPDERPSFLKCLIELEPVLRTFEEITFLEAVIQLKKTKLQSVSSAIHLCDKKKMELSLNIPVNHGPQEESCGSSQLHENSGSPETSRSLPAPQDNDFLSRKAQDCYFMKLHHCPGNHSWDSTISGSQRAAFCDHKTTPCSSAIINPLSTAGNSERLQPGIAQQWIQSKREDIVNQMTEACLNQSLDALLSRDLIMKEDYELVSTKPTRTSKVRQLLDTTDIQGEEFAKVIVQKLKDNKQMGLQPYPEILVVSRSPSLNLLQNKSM
UniProt P51812, sequence (P51812 whole entry): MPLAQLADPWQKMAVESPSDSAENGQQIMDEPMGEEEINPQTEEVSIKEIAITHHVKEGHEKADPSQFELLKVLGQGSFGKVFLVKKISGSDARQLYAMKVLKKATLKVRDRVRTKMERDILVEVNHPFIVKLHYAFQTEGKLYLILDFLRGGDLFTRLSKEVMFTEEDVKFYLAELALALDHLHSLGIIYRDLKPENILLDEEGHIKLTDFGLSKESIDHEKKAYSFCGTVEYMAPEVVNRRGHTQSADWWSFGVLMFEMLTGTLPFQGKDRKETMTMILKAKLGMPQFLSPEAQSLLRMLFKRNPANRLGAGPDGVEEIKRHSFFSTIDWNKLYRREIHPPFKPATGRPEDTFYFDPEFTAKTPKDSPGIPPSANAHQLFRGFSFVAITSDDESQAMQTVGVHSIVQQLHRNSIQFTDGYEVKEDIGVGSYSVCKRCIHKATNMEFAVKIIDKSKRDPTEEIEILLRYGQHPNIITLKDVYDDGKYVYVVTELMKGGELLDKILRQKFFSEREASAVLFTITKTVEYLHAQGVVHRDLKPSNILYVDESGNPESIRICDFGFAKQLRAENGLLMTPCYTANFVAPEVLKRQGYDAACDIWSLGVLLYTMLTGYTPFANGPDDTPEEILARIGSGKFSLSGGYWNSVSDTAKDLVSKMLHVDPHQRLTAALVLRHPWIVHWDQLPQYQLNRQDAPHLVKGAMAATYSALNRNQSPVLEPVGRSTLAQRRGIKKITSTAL
UniProt Q9NYV4, sequence (Q9NYV4 whole entry, looked up): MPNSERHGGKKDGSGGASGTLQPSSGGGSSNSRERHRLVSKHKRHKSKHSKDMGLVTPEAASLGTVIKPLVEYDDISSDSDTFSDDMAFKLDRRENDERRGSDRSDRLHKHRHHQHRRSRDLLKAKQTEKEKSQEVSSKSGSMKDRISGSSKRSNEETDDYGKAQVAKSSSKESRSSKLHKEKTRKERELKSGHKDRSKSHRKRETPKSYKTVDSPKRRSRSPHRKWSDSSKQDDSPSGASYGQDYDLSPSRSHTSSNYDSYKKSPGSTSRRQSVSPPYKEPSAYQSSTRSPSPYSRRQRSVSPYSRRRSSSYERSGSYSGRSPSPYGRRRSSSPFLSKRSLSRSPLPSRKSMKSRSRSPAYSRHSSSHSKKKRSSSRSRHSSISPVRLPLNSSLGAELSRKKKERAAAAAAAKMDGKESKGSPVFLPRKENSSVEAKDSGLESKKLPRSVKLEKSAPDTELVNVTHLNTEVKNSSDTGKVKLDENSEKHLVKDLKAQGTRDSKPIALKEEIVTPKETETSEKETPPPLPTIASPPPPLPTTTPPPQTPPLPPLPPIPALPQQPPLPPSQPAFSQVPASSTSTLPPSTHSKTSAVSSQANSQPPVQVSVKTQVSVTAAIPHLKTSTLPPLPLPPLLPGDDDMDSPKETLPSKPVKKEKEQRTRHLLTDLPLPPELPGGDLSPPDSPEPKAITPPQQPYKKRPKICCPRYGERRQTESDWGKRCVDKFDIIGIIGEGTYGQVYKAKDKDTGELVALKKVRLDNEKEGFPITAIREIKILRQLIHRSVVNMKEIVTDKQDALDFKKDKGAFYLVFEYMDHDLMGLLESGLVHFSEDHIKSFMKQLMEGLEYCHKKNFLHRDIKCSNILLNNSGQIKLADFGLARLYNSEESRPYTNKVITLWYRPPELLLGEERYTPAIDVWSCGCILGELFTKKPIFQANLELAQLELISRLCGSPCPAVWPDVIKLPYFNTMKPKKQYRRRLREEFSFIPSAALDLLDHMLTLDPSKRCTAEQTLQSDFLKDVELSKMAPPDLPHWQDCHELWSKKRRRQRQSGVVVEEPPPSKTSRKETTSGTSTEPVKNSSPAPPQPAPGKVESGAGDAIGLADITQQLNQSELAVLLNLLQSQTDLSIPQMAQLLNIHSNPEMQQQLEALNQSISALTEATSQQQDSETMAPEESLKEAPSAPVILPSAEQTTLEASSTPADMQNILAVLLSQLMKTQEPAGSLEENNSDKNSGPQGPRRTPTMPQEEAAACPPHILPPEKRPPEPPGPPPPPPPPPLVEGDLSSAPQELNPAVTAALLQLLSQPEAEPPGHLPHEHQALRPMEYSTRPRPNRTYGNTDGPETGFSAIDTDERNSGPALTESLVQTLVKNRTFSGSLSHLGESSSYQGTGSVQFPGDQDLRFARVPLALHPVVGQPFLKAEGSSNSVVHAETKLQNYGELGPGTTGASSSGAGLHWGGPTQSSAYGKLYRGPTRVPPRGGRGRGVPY
UniProt Q9BQG0, sequence (Q9BQG0 whole entry): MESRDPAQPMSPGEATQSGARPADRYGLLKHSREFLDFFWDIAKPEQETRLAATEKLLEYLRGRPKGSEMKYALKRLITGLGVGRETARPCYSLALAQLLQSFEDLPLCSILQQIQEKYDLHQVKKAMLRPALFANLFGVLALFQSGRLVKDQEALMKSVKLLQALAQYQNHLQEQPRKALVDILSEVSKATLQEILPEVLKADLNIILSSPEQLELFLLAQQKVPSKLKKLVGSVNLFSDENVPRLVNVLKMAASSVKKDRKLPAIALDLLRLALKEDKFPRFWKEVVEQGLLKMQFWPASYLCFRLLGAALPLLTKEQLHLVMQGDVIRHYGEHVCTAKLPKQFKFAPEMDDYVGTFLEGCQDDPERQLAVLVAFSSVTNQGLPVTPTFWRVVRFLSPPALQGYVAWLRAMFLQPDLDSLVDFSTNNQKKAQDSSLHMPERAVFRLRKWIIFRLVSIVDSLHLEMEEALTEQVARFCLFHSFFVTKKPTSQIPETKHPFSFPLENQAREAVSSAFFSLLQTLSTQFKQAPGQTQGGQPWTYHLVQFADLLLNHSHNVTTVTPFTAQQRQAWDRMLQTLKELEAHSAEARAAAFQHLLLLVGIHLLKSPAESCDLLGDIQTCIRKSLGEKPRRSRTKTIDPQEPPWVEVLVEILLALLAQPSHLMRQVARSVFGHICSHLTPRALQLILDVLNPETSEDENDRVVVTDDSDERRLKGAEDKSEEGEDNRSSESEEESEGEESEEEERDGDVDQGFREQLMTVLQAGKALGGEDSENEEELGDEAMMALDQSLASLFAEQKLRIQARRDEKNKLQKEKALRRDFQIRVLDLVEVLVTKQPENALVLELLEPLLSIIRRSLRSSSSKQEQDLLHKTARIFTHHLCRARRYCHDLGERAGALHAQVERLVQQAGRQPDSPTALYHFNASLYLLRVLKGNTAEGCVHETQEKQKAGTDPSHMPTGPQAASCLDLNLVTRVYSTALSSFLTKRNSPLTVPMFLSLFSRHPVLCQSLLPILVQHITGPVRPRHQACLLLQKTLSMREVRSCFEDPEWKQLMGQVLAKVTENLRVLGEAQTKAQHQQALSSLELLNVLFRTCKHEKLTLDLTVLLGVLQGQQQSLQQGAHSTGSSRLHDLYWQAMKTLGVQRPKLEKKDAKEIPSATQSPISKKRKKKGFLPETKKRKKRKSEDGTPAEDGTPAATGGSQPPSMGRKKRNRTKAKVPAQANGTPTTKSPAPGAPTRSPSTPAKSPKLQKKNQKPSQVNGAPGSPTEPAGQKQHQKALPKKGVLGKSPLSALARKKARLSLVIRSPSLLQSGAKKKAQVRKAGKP
UniProt Q99759, sequence (Q99759 whole entry): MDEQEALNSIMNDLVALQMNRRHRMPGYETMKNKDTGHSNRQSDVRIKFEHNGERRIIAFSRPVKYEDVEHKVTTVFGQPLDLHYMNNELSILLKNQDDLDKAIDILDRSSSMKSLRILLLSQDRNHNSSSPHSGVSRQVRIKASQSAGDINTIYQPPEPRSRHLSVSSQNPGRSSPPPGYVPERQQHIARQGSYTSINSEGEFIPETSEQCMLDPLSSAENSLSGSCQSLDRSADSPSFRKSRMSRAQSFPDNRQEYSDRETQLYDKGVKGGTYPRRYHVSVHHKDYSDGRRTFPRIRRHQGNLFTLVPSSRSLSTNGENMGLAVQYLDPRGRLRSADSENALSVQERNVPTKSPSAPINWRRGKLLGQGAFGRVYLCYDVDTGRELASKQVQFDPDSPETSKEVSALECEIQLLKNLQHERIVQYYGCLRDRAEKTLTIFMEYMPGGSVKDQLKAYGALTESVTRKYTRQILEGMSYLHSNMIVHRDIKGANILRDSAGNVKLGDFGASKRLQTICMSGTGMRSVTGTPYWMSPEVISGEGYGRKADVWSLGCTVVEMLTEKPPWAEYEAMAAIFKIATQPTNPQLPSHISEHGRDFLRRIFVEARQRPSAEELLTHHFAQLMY
UniProt P62995, sequence (P62995 whole entry): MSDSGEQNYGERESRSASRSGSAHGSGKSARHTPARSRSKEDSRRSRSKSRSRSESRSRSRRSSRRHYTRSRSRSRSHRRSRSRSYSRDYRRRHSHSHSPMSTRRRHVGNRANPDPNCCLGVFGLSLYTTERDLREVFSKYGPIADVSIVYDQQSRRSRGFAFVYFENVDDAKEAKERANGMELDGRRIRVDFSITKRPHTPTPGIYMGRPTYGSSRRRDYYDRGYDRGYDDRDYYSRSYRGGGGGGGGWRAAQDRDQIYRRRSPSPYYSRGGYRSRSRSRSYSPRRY

| Target | log2 fold change |
| --- | --- |
| UniProt Q9NYV4 (peptide sequence: EIVTDKQDALDFKK, peptide start residue: 791) | -1.83 |
| USP8 (peptide sequence: SYSSPDITQAIQEEEKR, peptide start residue: 716) (UniProt P40818) | 1.8 |
| PRDM15 (peptide sequence: VKREDLEAGGENLVR, peptide start residue: 882) (UniProt P57071) | -1.86 |
| DCUN1D4 (peptide sequence: YAFDFAR, peptide start residue: 144) (UniProt Q92564) | 1.53 |
| WEE1 (peptide sequence: FLANEVLQENYTHLPK, peptide start residue: 482) (UniProt P30291) | -1.01 |
| TNIK (peptide sequence: KFQSFIESCLVK, peptide start residue: 261) (UniProt Q9UKE5) | -0.632 |
| UniProt Q9BVS4 (peptide sequence: VLTAVEMGMK, peptide start residue: 19) | -1.57 |
| UniProt Q15208 (peptide sequence: VMEEEGLKDEEKR, peptide start residue: 51) | 0.382 |
| HBG1 (peptide sequence: VLTSLGDAIK, peptide start residue: 68) (UniProt P69891) | 0.204 |
| UniProt P51812 (peptide sequence: DILVEVNHPFIVK, peptide start residue: 120) | -0.86 |
| PDS5A (peptide sequence: SHDPEEAIRHDVIVTIITAAK, peptide start residue: 369) (UniProt Q29RF7) | 0.622 |
| UniProt P07437 (peptide sequence: IREEYPDRIMNTFSVVPSPK, peptide start residue: 155) | -2.5 |
| MAPK11 (peptide sequence: ILDFGLAR, peptide start residue: 166) (UniProt Q15759) | -1.18 |
| MYBBP1A (peptide sequence: VLKGNTAEGCVHETQEK, peptide start residue: 933) (UniProt Q9BQG0) | 2.16 |
| PRKAR2A (peptide sequence: GQYFGELALVTNKPR, peptide start residue: 333) (UniProt P13861) | 0.659 |
| UniProt P45984 (peptide sequence: DLKPSNIVVK, peptide start residue: 151) | -2.08 |
| RPL4 (peptide sequence: MFAPTKTWR, peptide start residue: 101) (UniProt P36578) | 0.751 |
| UniProt P62995 (peptide sequence: SPSPYYSR, peptide start residue: 264) | 1.31 |
| UniProt O75170 (peptide sequence: ILEAWEANDHTQAAGGMR, peptide start residue: 456) | -0.977 |

| Target | log2 fold change |
| --- | --- |
| HERC1 (peptide sequence: VMTCVWCNKK, peptide start residue: 3431) (UniProt Q15751) | 0.958 |
| TAGLN2 (peptide sequence: TLMNLGGLAVAR, peptide start residue: 128) (UniProt P37802) | 0.271 |
| SNRK (peptide sequence: IAGLYDLDKTLGR, peptide start residue: 12) (UniProt Q9NRH2) | -2.34 |
| CPOX (peptide sequence: EAEILEVLR, peptide start residue: 439) (UniProt P36551) | -1.06 |
| VIM (peptide sequence: MFGGPGTASRPSSSR, peptide start residue: 14) (UniProt P08670) | 0.344 |
| DHX16 (peptide sequence: QQTEKPESEDEWER, peptide start residue: 153) (UniProt O60231) | 2.31 |
| PRPF4B (peptide sequence: QHLCLVFEPLSMNLR, peptide start residue: 761) (UniProt Q13523) | -0.779 |
| CDK9 (peptide sequence: EGFPITALR, peptide start residue: 57) (UniProt P50750) | -1.73 |
| UniProt Q9Y6E0 (peptide sequence: AANVLLSEHGEVK, peptide start residue: 159) | -1.21 |
| BCR (peptide sequence: RAAQAPDGASEPR, peptide start residue: 79) (UniProt P11274) | 0.577 |
| RIPK1 (peptide sequence: IADLGLASFK, peptide start residue: 154) (UniProt Q13546) | -0.814 |
| UniProt Q9P289 (peptide sequence: NNPPTLVGDFTK, peptide start residue: 234) | -1.31 |
| GSTP1 (peptide sequence: MPPYTVVYFPVRGR, peptide start residue: 1) (UniProt P09211) | 0.55 |
| PRKD2 (peptide sequence: LSSTSLASGHSVR, peptide start residue: 196) (UniProt Q9BZL6) | 1.18 |
| UniProt Q16513 (peptide sequence: HPFLVNLFACFQTK, peptide start residue: 717) | -2.07 |
| NUP188 (peptide sequence: HTLNPEETSSVVR, peptide start residue: 331) (UniProt Q5SRE5) | 1.1 |
| RIPK2 (peptide sequence: KTEYPDVAWPLR, peptide start residue: 110) (UniProt O43353) | -0.494 |
| UniProt Q16629 (peptide sequence: YFQSPSR, peptide start residue: 189) | 1.29 |
| UniProt Q99759 (peptide sequence: SPSAPINWR, peptide start residue: 355) | -2.28 |
